HT1080NT lethal = kills 2HG-producing HT-1080-NT fibrosarcoma cells. AID 686970. HT-1080-NT fibrosarcoma viability, CellTiter-Glo ATP luminescence, 48 h. Potency, µM (highest dose often 46.1 µM), without a hit: top-dose activity, negative = less viability, most hits filed as cytotoxic. 360,000 compounds, 1.6% hits;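 further: NT is the 2HG producing partner of a matched IDH1 knockdown line; potency means the concentration at half of the fitted maximal effect; 0% = DMSO-treated cells and -100% = media-only wells without cells; nearly all actives have a fitted effect of over 55% in size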
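A 48-hour cytotoxicity screen used HT-1080-NT cells plated 2 hours before compound delivery. ATP-based CellTiter-Glo luminescence measured viability, normalized to DMSO and no-cell controls.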
DT40 TDP1 no CPT = qHTS for Inhibitors of human tyrosyl-DNA phosphodiesterase 1 (TDP1): qHTS in cells in absence of CPT. DT40 Tdp1-/- hTDP1 cells, no CPT, ATP luminescence, 48 h. Potency, µM (highest dose often 46.2 µM), inactives show at the top dose activity change, negative = growth inhibition, most hits filed as inhibitors. 420,000 compounds, 15% hits; further: potency means the concentration at half of the fitted maximal effect; nearly all actives have a fitted effect of over 55% in size
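Compound effects on proliferation are scored in DT40 Tdp1-/-;hTDP1 cells in the absence of CPT. ATP levels (CellTiter-Glo luminescence) are recorded after a ≥48 hr, 37 °C incubation.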
DT40 TDP1 CPT = DT40-hTDP1 cell growth loss with CPT | chicken DT40 Tdp1-/-;hTDP1 cells + 20 nM CPT, ATP luminescence, 48 h | Potency, µM (doses to about 46.2 µM), without a hit: top-dose activity change, negative = growth inhibition, most hits filed as inhibitors | 420,000 compounds, 12% hits; further: potency means the concentration at half of the fitted maximal effect; nearly all actives have a fitted effect of over 55% in size
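Cell growth measured by CellTiter-Glo luminescence after a minimum 48 h, 37 C compound exposure with 20 nM CPT in Tdp1-knockout DT40 cells stably expressing hTDP1, seeded 400/well; qHTS titration format.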
HT1080 IDH1KD tx = kills HT-1080 cells with IDH1 knockdown; AID 686971; 360,000 compounds, 2% hits; Potency, µM (titrated, usually from 46.1 µM), for the others: top-dose activity, negative = toxicity, hits mostly cytotoxic; HT-1080 IDH1 knockdown viability, ATP luminescence, 48 h;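 further: potency means the concentration at half of the fitted maximal effect; 0% = DMSO wells and -100% = cell-free medium wells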
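Cytotoxicity counter-line: IDH1KD HT-1080, 48 h, CellTiter-Glo. Curves classed by r2, magnitude and activity.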
IL-1B inflam inh = inflammasome signaling inhibition, IL-1 beta readout | THP-1 LPS/ATP IL-1B secretion, AlphaLISA, 16 h; active compounds read low | activity change, % at 57.5 µM | 360,000 compounds, 4.7% hits; in the data active means activity change below about -50%; inconclusive means mostly about -30% to -49%
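THP-1 cells pretreated 1 hr with compounds (up to 57.5 uM final), then stimulated with LPS (250 ng/mL final) plus ATP (1.25 mM final); secreted IL-1B measured by AlphaLISA after 16 hr, decreased signal indicating inhibition.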
ELG1 DNA repair = blocks ELG1-dependent DNA repair in HEK293T cells. HEK293T ELG1-luciferase reporter, luminescence, 16 h; DNA damage induced by 5-fluorouridine. Potency, µM (top dose mostly 46.1 µM), for inactives: top-dose activity change, negative = inhibition, hits mostly inhibitors. 330,000 compounds, 2.3% hits. AID 504467; further: potency means the concentration at half of the fitted maximal effect; nearly all actives have a fitted effect of over 55% in size
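Reporter activity after DNA damage by 5-fluorouridine is monitored. Compound-treated cells incubate 16 hr at 37 °C, then ONE-Glo is added for 30 min before luminescence reading.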
ELG1 FLuc counter = luciferase inhibition in cell-free luciferin readout for ELG1 hits | shares compounds with ELG1 DNA repair | cell-free firefly luciferase luminescence counter-screen, ViewLux | Potency, µM (highest dose often 46.1 µM), for the others: at the highest dose activity change, negative = inhibition, hits mostly inhibitors | 350 compounds, 3% hits | AID 624247; further: potency means the concentration at half of the fitted maximal effect
ELG1 Luc conf = human ELG1 repair inhibition, luciferase-tagged ELG1 confirmation. shares compounds with ELG1 DNA repair. HEK293T ELG1-luciferase levels, luminescence; cells co-treated with 5-fluorouridine. Potency, µM (titrated, usually from 46.1 µM), for the others: at the top dose activity change, negative = inhibition, actives largely listed as inhibitors. 670 compounds, 68% hits; further: potency means the concentration at half of the fitted maximal effect; nearly all actives have a fitted effect of over 55% in size
ELG1 MMS Luc = confirmation of human ELG1 repair inhibitors, MMS stimulated. shares compounds with ELG1 DNA repair. HEK293T luciferase-tagged ELG1 level, MMS stimulated. Potency, µM (top dose mostly 46.1 µM), for inactives: at the top dose activity change, negative = inhibition, actives largely listed as inhibitors. 670 compounds, 53% hits; further: potency means the concentration at half of the fitted maximal effect; nearly all actives have a fitted effect of over 60% in size
ELG1 5FU viab = confirmation of ELG1 repair inhibitors: viability with 5FU | shares compounds with ELG1 DNA repair | cell viability with 5-FU, ELG1-dependent repair | Potency, µM (doses to about 46.1 µM), without a hit: at the highest dose activity change, negative = viability loss, actives largely listed as cytotoxic | 670 tested, under 10 active | AID 624250;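 further: ELG1-luc HEK293T cells cotreated with 5-fluorouridine at 10 µM final; potency means the concentration at half of the fitted maximal effect; viability measured 16 h after compound addition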
ELG1 MMS viab = confirmation of ELG1 repair inhibitors: viability with MMS. shares compounds with ELG1 DNA repair. Cell viability with MMS, ELG1-dependent DNA repair. Potency, µM (top dose mostly 46.1 µM), inactives show top-dose activity change, negative = viability loss, actives largely listed as cytotoxic. 670 compounds, 33% hits;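 further: ELG1-luc HEK293T cells co-treated with 10 µM MMS; potency means the concentration at half of the fitted maximal effect; viability read 16 h after compound addition; nearly all actives have a fitted effect of over 60% in size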
ELG1 unstim viab = unstimulated viability counter-screen for ELG1 repair hits. shares compounds with ELG1 DNA repair. cell viability counter-screen, unstimulated, luminescence. Potency, µM (doses to about 45.9 µM), inactives show at the highest dose activity change, negative = loss of viability, usual class: cytotoxic. 900 compounds, 8% hits;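 further: potency means the concentration at half of the fitted maximal effect; compound exposure lasted 16 hours before reading; nearly all actives have a fitted effect of over 55% in size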
FLuc biochem = counter-screen for ELG1 repair inhibitors: firefly luciferase inhibition. Potency, µM (titrated, usually from 57.5 µM), inactives show at the highest dose activity, negative = inhibition, actives largely listed as inhibitors. AID 624253. shares compounds with ELG1 DNA repair. purified firefly luciferase, luminescence counter-screen. 350 compounds, 10% hits; further: potency means the concentration at half of the fitted maximal effect
Numbers without * were called inactive; ? = inconclusive; . = no result shown. This is a sample that favours compounds with a hit; in the whole collection about 19% have one here. Unless noted, the call rests on the fitted dose curve; in most records, active means well fitted curve in the direction sought with a large enough effect; inconclusive means small, poorly fitted or top-dose-only effect, or another doubt; inactive means no such curve, though single readings can be large; an effect the other way counts as inactive or inconclusive. Unless noted, on the % scale 0 is the no-effect control and ±100 the full control effect.

SMILES	HT1080NT lethal	DT40 TDP1 no CPT	DT40 TDP1 CPT	HT1080 IDH1KD tx	IL-1B inflam inh	ELG1 DNA repair	ELG1 Luc conf	ELG1 MMS Luc	ELG1 5FU viab	ELG1 MMS viab	ELG1 unstim viab	others
O=C(Nc1ccc(Br)cc1)c1ccc(F)c(S(=O)(=O)N2CCN(c3ccccn3)CC2)c1	-5.4%	7.31µM*	?	0.8%	25.7	2.91µM*	31.5µM*	?	-10.6%	?	?	ELG1 FLuc counter=-8.1%;FLuc biochem=-14.8%
CCc1cc(=O)oc2c3c(cc(OCC(=O)NCc4cccnc4)c12)OC(C)(C)CC3	-3.3%	20.6µM*	?	-3.0%	-1.4	3.66µM*	?	16.1%	5.3%	-1.1%	?
Cc1cc(NC(=O)CSc2nnc3ccc(-c4ccccc4)nn23)no1	10.0%	-1.1%	2.5%	7.6%	17.9	.	.	.	.	.	.
CC(C)(C)c1ccc(C(=O)N2CCC(C(=O)NC3CC3)CC2)cc1	-0.4%	-13.4%	-4.5%	6.0%	19.1	?	.	.	.	.	.
Cc1cccc(CNS(=O)(=O)c2ccc(-c3coc(C)n3)cc2)c1	.	?	-25.1%	.	.	.	.	.	.	.	.
COc1cccc(/C=C/c2cnc3ccccc3n2)c1OC	.	20µM*	?	.	.	.	.	.	.	.	-15.8%	ELG1 FLuc counter=-23.3%;FLuc biochem=0.326µM*
Cc1ccc(C)c(NC(=O)C2CCN(c3ncnc4c3nc3n4CCCCC3)CC2)c1	.	1.9%	-10.9%	.	.	.	.	.	.	.	.
OCCN1CCN(c2ncnc3ccc(Br)cc23)CC1	0.2%	4.11µM*	-89.4%	-13.0%	-23.6	2.06µM*	?	?	-2.3%	4.9%	4.1%
COc1cc(OC)c2c(-c3cccc(-c4ccc(C#N)cc4)c3)cc(=O)oc2c1	?	4.11µM*	2.06µM*	-19.3%	57.7	4.61µM*	?	7.91µM*	?	7.05µM*	?
COc1cccc(NC(=O)COC(=O)c2sccc2C)c1	4.3%	-26.2%	-14.9%	7.3%	-13.5	?	.	.	.	.	-4.4%
CC(=O)N1CCc2[nH]c3ccc(C)cc3c2C1	18.3%	13.8%	37.8%	13.0%	15.1	23.4%	.	.	.	.	.
O=c1c(-c2n[nH]c(=S)n2-c2ccccc2)cccn1Cc1cccc(Cl)c1	13.1%	-2.6%	2.1%	1.0%	9.2	4.4%	.	.	.	.	.
CCOc1cc(C(=S)N2CCOCC2)ccc1OS(=O)(=O)c1ccccc1[N+](=O)[O-]	-8.4%	?	?	-7.4%	-3.1	?	.	.	.	.	.
CC1CCCCC1NC(=O)CNC(=O)c1ccco1 (stereo not given)	-3.9%	7.5%	-7.6%	-6.5%	13.0	11.0%	.	.	.	.	.
CC1(C(=O)NS(=O)(=O)Cc2cccc(Cl)c2)CCN1C(=O)Cc1cccs1 (stereo not given)	3.2%	-11.9%	-19.2%	17.6%	5.0	.	.	.	.	.	.
COC(=O)Cn1ccnc1[N+](=O)[O-]	0.7%	-5.5%	-5.5%	-2.9%	-5.1	.	.	.	.	.	.
CCOC(=O)C1CCN(C(c2ccccc2)c2c(O)cc(C)n(Cc3ccco3)c2=O)CC1 (stereo not given)	.	-5.3%	-1.9%	.	.	.	.	.	.	.	.
CCOCCOC(=O)c1[nH]c2c(c1C)C(=O)CC(c1cc(OC)c(OC)c(OC)c1)C2 (stereo not given)	-16.0%	9.2µM*	10.3µM*	-22.3%	1.4	4.11µM*	9.96µM*	6.28µM*	-5.2%	?	?
NC1(CO)COC(c2ccccc2)OC1 (stereo not given)	4.6%	-1.1%	1.4%	5.7%	-14.7	.	.	.	.	.	.
CN(C)S(=O)(=O)c1ccc(N2CCCC2)c(C(=O)NC2CCC(O)CC2)c1 (stereo not given)	12.3%	-5.5%	-2.7%	11.1%	-9.5	-2.5%	.	.	.	.	.
CCN1CCN(S(=O)(=O)c2cc(OCC(=O)NC3CCCCC3)c(C)cc2Cl)CC1	-3.9%	?	23.1µM*	-0.5%	?	?	-16.1%	3.15µM*	-11.4%	2.5µM*	?
CCN(CC)S(=O)(=O)c1cccc(-n2c(O)c(C=Nc3ccccc3C(=O)O)c3ccccc3c2=O)c1	?	2.06µM*	4.11µM*	?	8.4	5.8µM*	0.353µM*	0.353µM*	-27.1%	0.397µM*	0.445µM*
Nc1ccccc1NC(=O)c1ccc(CNC(=O)OCc2cccnc2)cc1	.	.	.	.	.	.	.	.	.	.	?	ELG1 FLuc counter=135.5%;FLuc biochem=-4.1%
CN(CC(=O)Nc1ccccc1Br)C(=O)c1ccc(-c2ccc(Cl)cc2)o1	-12.7%	?	?	-25.0%	8.1	0.366µM*	?	22.3µM*	-7.7%	25µM*	?	ELG1 FLuc counter=15.6%;FLuc biochem=20.6µM*
COc1ccc(-c2nnc(SC(C)C(=O)Nc3cccc(Cl)c3)o2)cc1 (stereo not given)	-5.1%	?	-26.3%	-16.9%	?	?	.	.	.	.	1.4%

Assay outcomes (PubChem BioAssay)
